Targets with a hit are over-represented here; the source holds about 7,900 in all. About 0.6% of all pairs of compound and target were hits.
Experiments:
Test in all cases: log2 fold change, soluble protein after heating vs DMSO (PISA); higher = thermal stabilisation; K562 cells, 10 uM, 30 min; active = over 0.2 and 3.5 SD of the protein, either way, in both replicates (recomputed)
erlotinib = compound: C#Cc1cccc(Nc2ncnc3cc(OCCOC)c(OCCOC)cc23)c1 [erlotinib]
Method in brief: (§1)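 K562 cells at 2×10^6 cells/mL were given 10 μM compound for 30 min. Aliquots then went through 3 min of heating across 48°C-58°C, were pooled, and were extracted in PBS with 0.5% NP-40 at 4°C, and the supernatant after 21,000xg for 90 min was quantified by TMTpro 16plex LC-MS/MS with channel sums equalised. Thermal stability relative to control samples, from duplicates, is given as log2 fold change.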

[1] = compound: C/C(=N\NC(=O)C1=CC(=CC=C1)S(=O)(=O)N2CCOCC2)/C3=C(C=CC(=C3)Cl)O
Method in brief: as §1

[2] = compound: C1=CC(=C(C=C1Cl)C2=NC3=NC=CN=C3C(=N2)NC4=CC=NC=C4)F
Method in brief: as §1

[3] = compound: C1=CC(=CC=C1C2=NC3=C(N2)C=C(C=C3)C(=O)N)OC4=CC=C(C=C4)Cl
Method in brief: as §1

[4] = compound: C1=CC2=C(C=CC(=C2)/C=C\3/C(=O)NC(=NCC4=CC=CS4)S3)N=C1
Method in brief: as §1

[5] = compound: C1=CC2=NC=CN=C2C=C1/C=C/3\C(=O)NC(=O)S3
Method in brief: as §1

[6] = compound: C1=CC=C(C=C1)C2=NC(=C(N2)C3=CC=NC=C3)C4=CC(=C(C=C4)Cl)O
Method in brief: as §1

[7] = compound: C1=CC=C2C(=C1)C3=NNC4=CC=CC(=C43)C2=O
Method in brief: as §1

[8] = compound: C1CCN(C1)C(=O)NC2=CC=CC(=C2)NC3=NC=C(C(=N3)NCCC4=CN=CN4)Br
Method in brief: as §1

[9] = compound: C1CN(CCC1(CC2=CC=C(C=C2)Cl)N)C3=NC=NC4=C3C=CN4
Method in brief: as §1

Measured: log2 fold change

ALDH9A1 isoform 3 (UniProt P49189)
inactive: erlotinib -0.025 | [1] 0.016 | [2] 0.043 | [3] 0.027 | [4] -0.004 | [5] 0.003 | [6] 0.037 | [7] -0.007 | [8] -0.018 | [9] 0.051

BRAF (UniProt P15056)
inactive: erlotinib 0.031 | [1] 0.057 | [2] 0.034 | [3] 0.007 | [4] 0.08 | [5] -0.012 | [7] -0.054 | [8] -0.088 | [9] 0.024

ATF1 (UniProt P18846)
inactive: erlotinib -0.058 | [1] 0.244 | [2] 0.129 | [3] -0.054 | [4] -0.221 | [5] 0.023 | [7] 0.039 | [8] -0.117 | [9] -0.024

APAF1 (UniProt O14727)
UniProt O14727, sequence (O14727 whole entry, looked up): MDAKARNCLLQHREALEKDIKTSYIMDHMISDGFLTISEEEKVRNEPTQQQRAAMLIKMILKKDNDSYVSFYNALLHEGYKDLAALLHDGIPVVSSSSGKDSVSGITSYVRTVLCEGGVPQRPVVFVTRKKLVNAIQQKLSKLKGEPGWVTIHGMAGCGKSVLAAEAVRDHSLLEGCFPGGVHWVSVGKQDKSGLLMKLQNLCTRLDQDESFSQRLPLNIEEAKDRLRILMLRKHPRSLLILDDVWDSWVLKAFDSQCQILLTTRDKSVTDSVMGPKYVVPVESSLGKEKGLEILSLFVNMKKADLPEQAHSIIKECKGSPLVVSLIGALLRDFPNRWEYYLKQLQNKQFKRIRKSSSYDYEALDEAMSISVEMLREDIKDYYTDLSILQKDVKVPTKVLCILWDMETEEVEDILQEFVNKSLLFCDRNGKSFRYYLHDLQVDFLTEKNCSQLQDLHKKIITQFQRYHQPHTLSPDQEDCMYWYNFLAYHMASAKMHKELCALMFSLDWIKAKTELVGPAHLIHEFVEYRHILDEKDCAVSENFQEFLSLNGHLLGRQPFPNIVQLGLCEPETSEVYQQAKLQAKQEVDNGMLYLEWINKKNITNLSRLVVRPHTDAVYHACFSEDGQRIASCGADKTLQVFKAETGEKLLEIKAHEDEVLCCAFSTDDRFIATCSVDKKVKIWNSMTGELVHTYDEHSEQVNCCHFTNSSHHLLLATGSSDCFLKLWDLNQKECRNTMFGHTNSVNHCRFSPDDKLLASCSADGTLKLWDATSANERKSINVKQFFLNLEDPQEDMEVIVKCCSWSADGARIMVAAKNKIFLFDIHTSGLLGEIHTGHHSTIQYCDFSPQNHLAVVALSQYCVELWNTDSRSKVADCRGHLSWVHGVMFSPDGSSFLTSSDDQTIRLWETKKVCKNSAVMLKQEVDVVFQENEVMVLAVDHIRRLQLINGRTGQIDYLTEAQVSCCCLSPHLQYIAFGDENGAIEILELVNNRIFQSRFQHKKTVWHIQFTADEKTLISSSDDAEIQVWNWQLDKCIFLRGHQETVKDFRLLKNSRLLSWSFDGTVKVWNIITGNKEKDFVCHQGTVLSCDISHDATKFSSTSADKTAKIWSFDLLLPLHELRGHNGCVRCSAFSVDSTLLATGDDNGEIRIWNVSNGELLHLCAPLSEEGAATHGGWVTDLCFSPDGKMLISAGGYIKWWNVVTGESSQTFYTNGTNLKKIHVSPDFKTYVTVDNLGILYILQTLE
inactive: erlotinib 0.207 | [1] 0.066 | [2] -0.073 | [3] 0.141 | [4] 0.016 | [6] 0.037 | [7] 0.011

AMFR (UniProt Q9UKV5)
inactive: erlotinib 0.116 | [1] 0 | [2] -0.022 | [3] -0.062 | [4] -0.046 | [5] 0.058 | [6] 0.026 | [7] -0.062 | [8] 0.002 | [9] -0.009

AGPAT5 (UniProt Q9NUQ2)
inactive: erlotinib 0.042 | [1] -0.019 | [2] -0.003 | [3] 0.014 | [4] 0.009 | [5] 0.048 | [6] 0.07 | [7] -0.001 | [8] -0.017 | [9] 0.079

AKAP8L (UniProt Q9ULX6)
UniProt Q9ULX6, sequence (Q9ULX6 whole entry, looked up): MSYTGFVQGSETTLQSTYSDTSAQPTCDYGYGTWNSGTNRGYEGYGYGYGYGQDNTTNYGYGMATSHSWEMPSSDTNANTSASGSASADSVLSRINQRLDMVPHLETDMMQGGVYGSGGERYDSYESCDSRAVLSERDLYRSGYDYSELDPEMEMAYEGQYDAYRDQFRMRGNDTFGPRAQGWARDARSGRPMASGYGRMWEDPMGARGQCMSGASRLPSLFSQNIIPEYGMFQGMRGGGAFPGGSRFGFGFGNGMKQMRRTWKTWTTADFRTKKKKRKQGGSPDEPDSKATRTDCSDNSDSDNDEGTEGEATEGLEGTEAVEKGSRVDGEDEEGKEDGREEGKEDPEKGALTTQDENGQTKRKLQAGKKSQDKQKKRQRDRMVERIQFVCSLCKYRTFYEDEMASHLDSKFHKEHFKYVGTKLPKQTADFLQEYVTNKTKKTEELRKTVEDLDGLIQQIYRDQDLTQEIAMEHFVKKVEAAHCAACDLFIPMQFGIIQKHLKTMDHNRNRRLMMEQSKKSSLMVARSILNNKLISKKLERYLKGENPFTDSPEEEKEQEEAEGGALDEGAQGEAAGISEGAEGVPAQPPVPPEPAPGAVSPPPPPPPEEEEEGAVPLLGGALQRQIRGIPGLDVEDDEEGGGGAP
inactive: erlotinib 0.001 | [1] 0.085 | [2] 0.074 | [3] 0.026 | [4] -0.006 | [5] -0.058 | [6] -0.054 | [7] -0.027 | [8] -0.053 | [9] 0.031

BAIAP2 (UniProt Q9UQB8)
inactive: erlotinib 0.033 | [1] 0.089 | [2] 0.012 | [3] -0.008 | [4] 0.018 | [5] 0.017 | [6] 0.014 | [7] -0.063 | [8] -0.101 | [9] -0.016

ARMC10 (UniProt Q8N2F6)
inactive: erlotinib -0.021 | [1] 0.044 | [2] -0.092 | [3] -0.066 | [4] 0.005 | [5] 0.006 | [6] -0.034 | [7] 0.016 | [8] 0.003 | [9] -0.023

ANXA5 (UniProt P08758)
UniProt P08758, sequence (P08758 whole entry, looked up): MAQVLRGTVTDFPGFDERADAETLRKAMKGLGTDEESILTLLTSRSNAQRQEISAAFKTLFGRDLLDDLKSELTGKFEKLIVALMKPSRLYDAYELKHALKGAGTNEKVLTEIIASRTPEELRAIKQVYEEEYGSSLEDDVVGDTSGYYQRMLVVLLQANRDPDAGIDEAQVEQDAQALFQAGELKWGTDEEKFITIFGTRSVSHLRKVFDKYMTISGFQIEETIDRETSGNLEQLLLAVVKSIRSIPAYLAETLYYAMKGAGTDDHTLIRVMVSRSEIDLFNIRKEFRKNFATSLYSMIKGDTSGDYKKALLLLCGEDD
inactive: erlotinib -0.012 | [1] 0.1 | [2] 0.06 | [3] -0.039 | [4] 0.009 | [5] 0.002 | [6] 0.013 | [7] 0.038 | [8] 0.022 | [9] -0.012

ATP2A3 isoform 2 (UniProt Q93084)
inactive: erlotinib -0.002 | [1] -0.002 | [2] 0.053 | [3] -0.002 | [4] -0.014 | [5] 0.014 | [6] -0.003 | [7] -0.04 | [8] -0.025 | [9] 0.059

AP2M1 (UniProt Q96CW1)
inactive: erlotinib -0.067 | [1] 0.006 | [2] -0.012 | [3] 0.017 | [4] 0.005 | [5] -0.016 | [6] 0.036 | [9] -0.01
active: [7] -0.26 | [8] -0.367

ADAM15 (UniProt Q13444)
inactive: erlotinib 0.314 | [1] 0.154 | [2] 0.03 | [3] -0.223 | [4] 0.035 | [5] 0.068 | [6] 0.043 | [7] 0.08 | [8] -0.042 | [9] 0.013

BUB1B isoform 3 (UniProt O60566)
inactive: erlotinib 0.019 | [1] 0.054 | [2] -0.049 | [3] -0.031 | [4] 0.157 | [5] 0.052 | [6] 0.037 | [7] -0.038 | [8] -0.031 | [9] -0.095

BSCL2 isoform 4 (UniProt Q96G97)
UniProt Q96G97, sequence (Q96G97 whole entry, looked up): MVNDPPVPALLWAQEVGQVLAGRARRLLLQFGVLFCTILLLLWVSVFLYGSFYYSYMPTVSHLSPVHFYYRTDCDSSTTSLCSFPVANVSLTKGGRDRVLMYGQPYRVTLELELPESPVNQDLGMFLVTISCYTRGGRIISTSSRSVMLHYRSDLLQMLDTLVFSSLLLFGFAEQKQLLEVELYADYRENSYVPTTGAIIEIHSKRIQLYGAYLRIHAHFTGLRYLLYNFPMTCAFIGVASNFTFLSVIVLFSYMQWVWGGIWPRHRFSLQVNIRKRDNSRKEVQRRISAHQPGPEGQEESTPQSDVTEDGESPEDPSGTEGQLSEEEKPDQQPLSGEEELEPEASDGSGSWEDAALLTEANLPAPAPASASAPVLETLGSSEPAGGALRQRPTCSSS
inactive: erlotinib -0.024 | [1] 0.088 | [2] -0.016 | [3] 0.052 | [4] 0.06 | [5] -0.012 | [7] -0.045 | [8] 0.045 | [9] -0.001

ATP5IF1 (UniProt Q9UII2)
inactive: erlotinib 0.001 | [1] -0.122 | [2] 0.032 | [3] -0.005 | [4] -0.104 | [5] 0.007 | [6] -0.051 | [7] 0.153 | [8] 0.053 | [9] 0.032

ATRN (UniProt O75882)
inactive: erlotinib 0.006 | [1] 0.037 | [2] -0.113 | [3] -0.148 | [4] 0.098 | [5] 0.04 | [7] -0.166 | [8] -0.052 | [9] 0.018

AP4S1 (UniProt Q9Y587)
active: [4] -0.456
inactive: erlotinib -0.014 | [1] -0.013 | [2] -0.015 | [3] 0.078 | [5] 0 | [7] -0.111

ACOX3 (UniProt O15254)
UniProt O15254, sequence (O15254 whole entry, looked up): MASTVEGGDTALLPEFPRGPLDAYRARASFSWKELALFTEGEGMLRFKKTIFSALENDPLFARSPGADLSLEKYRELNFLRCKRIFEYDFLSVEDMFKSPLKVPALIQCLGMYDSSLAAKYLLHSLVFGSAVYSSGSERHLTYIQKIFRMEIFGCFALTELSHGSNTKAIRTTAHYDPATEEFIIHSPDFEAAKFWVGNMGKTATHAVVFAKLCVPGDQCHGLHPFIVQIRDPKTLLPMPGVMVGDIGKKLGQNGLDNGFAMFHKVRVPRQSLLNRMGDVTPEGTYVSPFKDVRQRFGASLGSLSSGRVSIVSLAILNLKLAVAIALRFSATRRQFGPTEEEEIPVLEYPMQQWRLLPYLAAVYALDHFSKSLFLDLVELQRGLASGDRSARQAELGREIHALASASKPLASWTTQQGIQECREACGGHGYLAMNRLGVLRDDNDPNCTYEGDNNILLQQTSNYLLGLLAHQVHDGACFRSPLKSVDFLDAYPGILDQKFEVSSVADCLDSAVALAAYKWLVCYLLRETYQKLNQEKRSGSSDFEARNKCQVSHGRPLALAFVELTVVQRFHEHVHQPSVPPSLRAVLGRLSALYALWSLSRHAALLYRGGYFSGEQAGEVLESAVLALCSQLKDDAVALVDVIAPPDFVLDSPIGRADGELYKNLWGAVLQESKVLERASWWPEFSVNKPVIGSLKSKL
inactive: erlotinib 0.158 | [1] -0.157 | [2] -0.068 | [3] 0.007 | [4] -0.122 | [5] -0.026 | [7] 0.071 | [8] 0.153 | [9] 0.054

ACP1 (UniProt P24666)
inactive: erlotinib 0.149 | [1] 0.06 | [2] 0.035 | [3] -0.066 | [4] 0.224 | [5] -0.059 | [7] 0.109 | [8] -0.001 | [9] -0.015

ACVR1 (UniProt Q04771)
UniProt Q04771, sequence (Q04771 whole entry, looked up): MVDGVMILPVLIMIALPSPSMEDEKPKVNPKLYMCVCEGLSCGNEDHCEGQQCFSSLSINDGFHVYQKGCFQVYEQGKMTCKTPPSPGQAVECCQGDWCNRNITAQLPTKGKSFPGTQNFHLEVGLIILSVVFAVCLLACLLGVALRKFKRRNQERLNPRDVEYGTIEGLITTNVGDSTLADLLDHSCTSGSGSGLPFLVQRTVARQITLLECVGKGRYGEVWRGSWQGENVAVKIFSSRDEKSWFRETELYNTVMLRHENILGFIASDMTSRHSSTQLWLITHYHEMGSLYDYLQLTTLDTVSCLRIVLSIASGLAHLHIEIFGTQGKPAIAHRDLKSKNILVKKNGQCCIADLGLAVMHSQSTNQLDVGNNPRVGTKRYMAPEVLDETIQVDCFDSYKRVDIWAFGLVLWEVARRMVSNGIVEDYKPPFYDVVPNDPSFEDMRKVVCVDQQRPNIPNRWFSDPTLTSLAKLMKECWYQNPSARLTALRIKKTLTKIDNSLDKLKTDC
inactive: erlotinib -0.101 | [1] -0.051 | [2] 0.021 | [3] 0.031 | [4] -0.021 | [7] 0.136 | [8] -0.326 | [9] 0.035

ATP1B3 (UniProt P54709)
inactive: erlotinib -0.016 | [1] -0.004 | [2] -0.002 | [3] -0.019 | [4] -0.021 | [5] 0.023 | [6] 0.057 | [7] -0.052 | [8] -0.024 | [9] 0.048

ATP9B (UniProt O43861)
active: erlotinib 0.406
inactive: [1] 0.099 | [2] 0.01 | [3] -0.132 | [4] -0.029 | [5] -0.045 | [6] 0.033 | [7] -0.038 | [8] 0.027 | [9] -0.064

BECN1 (UniProt Q14457)
inactive: erlotinib -0.007 | [1] -0.035 | [2] 0.043 | [3] -0.042 | [4] -0.001 | [5] 0.085 | [6] -0.043 | [7] 0.008 | [8] 0.002 | [9] -0.042

ACADVL isoform 3 (UniProt P49748)
active: [3] 0.291
inactive: erlotinib 0.008 | [1] 0.015 | [2] 0.035 | [4] 0.023 | [5] 0.055 | [6] 0.027 | [7] 0.155 | [8] 0.025 | [9] 0.043

ACSF3 (UniProt Q4G176)
inactive: erlotinib 0.07 | [1] -0.066 | [2] 0.057 | [3] -0.155 | [4] -0.104 | [5] 0.04 | [6] 0.028 | [7] 0.022 | [8] -0.001 | [9] -0.038

AGAP3 isoform 4 (UniProt Q96P47)
inactive: erlotinib 0.11 | [1] 0 | [2] -0.078 | [3] -0.062 | [4] 0.017 | [5] 0.183 | [6] -0.024 | [7] -0.082 | [8] -0.075 | [9] 0.127

AP2S1 (UniProt P53680)
UniProt P53680, sequence (P53680 whole entry, looked up): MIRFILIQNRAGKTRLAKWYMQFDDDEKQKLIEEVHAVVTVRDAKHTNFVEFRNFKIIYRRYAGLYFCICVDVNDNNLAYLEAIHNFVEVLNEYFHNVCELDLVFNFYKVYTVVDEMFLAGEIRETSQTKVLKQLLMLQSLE
inactive: erlotinib -0.1 | [1] 0.148 | [2] -0.056 | [3] -0.018 | [4] 0.052 | [5] 0.013 | [6] -0.011 | [9] -0.003
active: [7] -0.27 | [8] -0.354

ABCB6 (UniProt Q9NP58)
inactive: erlotinib 0.017 | [1] 0.045 | [2] 0.029 | [3] 0.037 | [4] -0.003 | [5] 0.069 | [6] 0.087 | [7] -0.056 | [8] -0.057 | [9] 0.023

ARHGAP25 isoform 4 (UniProt P42331)
UniProt P42331, sequence (P42331 whole entry, looked up): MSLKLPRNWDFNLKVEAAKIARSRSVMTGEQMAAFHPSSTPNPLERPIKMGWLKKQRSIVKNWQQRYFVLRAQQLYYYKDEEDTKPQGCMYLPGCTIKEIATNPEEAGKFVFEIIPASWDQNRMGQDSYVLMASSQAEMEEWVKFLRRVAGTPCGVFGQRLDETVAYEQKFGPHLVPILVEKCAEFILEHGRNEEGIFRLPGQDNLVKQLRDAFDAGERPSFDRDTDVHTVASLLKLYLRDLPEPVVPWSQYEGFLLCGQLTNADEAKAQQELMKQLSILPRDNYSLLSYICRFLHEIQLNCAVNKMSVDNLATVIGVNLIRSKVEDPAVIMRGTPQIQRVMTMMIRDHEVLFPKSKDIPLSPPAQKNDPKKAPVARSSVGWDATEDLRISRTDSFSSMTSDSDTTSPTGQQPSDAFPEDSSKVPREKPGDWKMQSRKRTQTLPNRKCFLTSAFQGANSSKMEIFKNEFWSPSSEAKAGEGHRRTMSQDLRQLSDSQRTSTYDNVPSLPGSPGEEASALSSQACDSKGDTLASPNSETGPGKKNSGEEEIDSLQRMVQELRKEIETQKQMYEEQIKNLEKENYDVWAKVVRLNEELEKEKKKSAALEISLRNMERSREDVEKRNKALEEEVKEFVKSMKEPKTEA
inactive: erlotinib 0.07 | [1] 0.165 | [2] 0.109 | [3] -0.284 | [4] 0.042 | [5] -0.192 | [7] -0.062 | [8] 0.052 | [9] -0.147

ATXN7L3 isoform 2 (UniProt Q14CW9)
UniProt Q14CW9, sequence (Q14CW9 whole entry, looked up): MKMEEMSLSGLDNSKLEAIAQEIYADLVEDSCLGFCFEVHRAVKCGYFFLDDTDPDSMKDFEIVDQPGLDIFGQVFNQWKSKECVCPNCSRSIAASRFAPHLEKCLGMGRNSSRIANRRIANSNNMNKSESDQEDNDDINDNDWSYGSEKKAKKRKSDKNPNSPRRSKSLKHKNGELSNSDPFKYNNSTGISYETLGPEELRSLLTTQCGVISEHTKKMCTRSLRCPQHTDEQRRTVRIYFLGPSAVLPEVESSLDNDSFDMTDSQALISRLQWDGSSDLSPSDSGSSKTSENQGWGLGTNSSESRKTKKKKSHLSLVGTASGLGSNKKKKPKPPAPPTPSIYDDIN
inactive: erlotinib 0.069 | [1] -0.31 | [3] 0.071 | [4] 0.025 | [5] 0.159 | [6] -0.122 | [7] -0.037

From the supplement of paper PMC10849652
